Bioassay records (PubChem)
CYP2C19 act: activators of human cytochrome P450 2C19 | recombinant CYP2C19, luciferin-H EGE luminescence; stronger effect = higher value; 0 = fully inhibited enzyme, 1 = untreated enzyme | activation factor at 5 µM | 96,000 tested, under 10 active;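 active means activation factor of at least 2 at 5 µM in the primary screen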
Target sequence (P33261 whole entry, looked up): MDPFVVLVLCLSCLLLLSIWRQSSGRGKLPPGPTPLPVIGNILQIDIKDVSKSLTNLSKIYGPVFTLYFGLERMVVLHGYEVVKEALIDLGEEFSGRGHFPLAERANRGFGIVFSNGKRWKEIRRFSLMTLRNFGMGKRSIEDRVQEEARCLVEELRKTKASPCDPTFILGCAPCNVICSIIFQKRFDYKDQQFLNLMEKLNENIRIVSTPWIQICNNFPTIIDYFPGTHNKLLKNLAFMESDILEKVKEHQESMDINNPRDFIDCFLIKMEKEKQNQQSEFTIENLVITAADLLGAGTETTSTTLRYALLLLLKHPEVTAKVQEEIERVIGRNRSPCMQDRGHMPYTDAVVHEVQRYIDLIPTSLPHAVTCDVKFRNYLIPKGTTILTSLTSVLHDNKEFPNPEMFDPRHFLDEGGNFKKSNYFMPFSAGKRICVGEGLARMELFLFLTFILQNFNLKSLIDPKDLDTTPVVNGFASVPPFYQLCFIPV
hDAT+cocaine: changed human dopamine transporter uptake under cocaine IC80. Q01959. LLC-PK1 hDAT cells, [14C]-dopamine uptake with cocaine IC80; actives deviate in either direction. B-score at 10 µM. actives 1.3% (n = 110,000). AID 449768;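 active means Z score or B-score, a plate-position-corrected score, falls beyond the plate's 99.7% confidence bounds, in either direction; inactive means both scores lie inside the 99.7% bounds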
CYP2C19 inh: blocks human cytochrome P450 2C19 | actives 21% (n = 96,000) | inhibition, % at 5 µM | P33261 | AID 778 | CYP2C19 Supersomes, luciferin-H EGE luminescence, 30 min;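 active means CYP2C19 inhibition above a set limit at 5 µM in the primary screen, cut at about 50% in these data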
CYP2C9 act: CYP2C9 (human) activation. P11712. recombinant CYP2C9, luciferin-H conversion, luminescence; stronger effect = higher value; factor 1 = untreated enzyme, 0 = blocked. activation factor at 5 µM. actives 1.4% (n = 96,000). AID 1024;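 active means activation factor of 2 or more for CYP2C9 at a 5 µM dose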
CYP2C9 inh: blocks human cytochrome P450 2C9 | P11712 | CYP2C9 Supersomes, luciferin-H conversion, luminescence | actives 20% (n = 96,000) | inhibition, % at 5 µM;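 active means blocking of liver enzyme CYP2C9 beyond about 50% at 5 µM, limit read from the data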
D1 allo mod: allosteric modulators of human D1 dopamine receptor; AID 641; B-score at 10 µM; HEK293 D1, CRE-luciferase, dopamine EC30 potentiation; actives deviate in either direction; P21728; actives 5.9% (n = 58,000);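 active means luminescence count or its row- and column-corrected plate score outside the 99.7% band of the plate's sample wells, on either side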
Numbers stand for hits; 0 = inactive; - = no result shown. Only some compounds are listed: those with a hit (about 28% of all), similar ones and a draw of the others.

SMILES	CYP2C19 act	hDAT+cocaine	CYP2C19 inh	CYP2C9 act	CYP2C9 inh	D1 allo mod
Cn1cc(C(=O)c2cccc(Cl)c2Cl)cc1C(=O)O	0	0	0	0	0	-
Cc1ccc(-n2nnnc2SCC(=O)Nc2c(C)n(C)n(-c3ccccc3)c2=O)cc1	0	0	0	0	0	0
CCCCCCC(=O)c1c(C)[nH]c(C(=O)OCC)c1C	0	0	0	0	71.2	0
O=C(NCc1ccc(Cl)cc1)c1noc2c1CCCC2	0	0	64.0	0	78.0	0
O=C(O)Cn1cc(C(=O)c2ccco2)c2ccccc21	0	0	0	0	0	0
Cc1cccc(NC(=O)CC2SC(=NC3CCCCC3)NC2=O)c1 (stereo not drawn)	0	0	0	0	65.8	0
COc1ccc(-c2nn(C)c(=O)c3ccccc23)cc1NC(=O)COc1ccc(C)cc1	0	0	0	0	0	-
CCC(=O)Nc1ccccc1C(=O)OCC(=O)c1ccc2ccccc2c1	0	0	90	0	69	-
Cc1cc(NC(=O)COc2ccc(N(C)S(=O)(=O)c3ccccc3)cc2)no1	0	0	0	0	55.3	0
CC(c1ccccc1)N1CC(C(=O)N2CCN(c3ccc(F)cc3)CC2)CC1=O (stereo not drawn)	0	0	0	0	0	-
Cc1nc(-c2ccccn2)sc1C(=O)Nc1ccc(F)cc1	0	0	0	2.1	0	-
Nc1ccc2nc(CN3CCOCC3)[nH]c2c1	0	-	0	0	0	-
CC(O)CNC(=O)c1ccc(-c2nn(C)c(=O)c3ccccc23)cc1 (stereo not drawn)	0	0	0	0	0	-
CSCCC1NC(=O)N(CC(=O)Nc2cccc3ccccc23)C1=O (stereo not drawn)	0	0	0	0	0	-
COc1ccc(C(=O)NCC(c2cccnc2)N2CCN(c3ccccc3)CC2)cc1OC (stereo not drawn)	-	0	-	-	-	-
CCOC(=O)C1CCN(C(=O)Nc2ccc3nc(C)c(C)nc3c2)CC1	0	0	0	0	0	0
C=CCn1c(=O)c2c(nc(Br)n2Cc2ccccc2Cl)n(C)c1=O	0	0	71	0	0	-
Cn1c(SCC(=O)OC2CCCCC2)nnc1-c1ccco1	-	0	-	-	-	-
Cc1ccccc1NC(=S)NC(NC(=O)c1ccccc1C)C(Cl)(Cl)Cl (stereo not drawn)	0	0	0	0	0	-
CC(C)n1c(SCC(=O)c2ccc3c(c2)OCCO3)nc2c1c(=O)n(C)c(=O)n2C	0	0	0	0	0	0
O=C(CCSc1nnc2ccc3ccccc3n12)Nc1ccc(F)cc1	0	0	0	2.1	0	-
COc1ccc(Cl)cc1NC(=O)N1CCN(CCc2ccccc2)CC1	0	0	73	2.3	0	0
COc1ccc(N2CCN(C(=O)CCNS(=O)(=O)c3cccs3)CC2)cc1	0	11	0	0	0	-
C=C(C)Cn1c(SCC(=O)O)nc2c1c(=O)[nH]c(=O)n2C	0	0	0	0	0	0
COc1ccc(C2C(=O)N(C3CCCCC3)CC(=O)N2C2CCCCC2)cc1 (stereo not drawn)	0	0	0	0	53	-
SMILES	CYP2C19 act	hDAT+cocaine	CYP2C19 inh	CYP2C9 act	CYP2C9 inh	D1 allo mod
N#CC1=C(Nc2ccccc2)SC=C(c2ccc(F)cc2)N=C1N1CCOCC1	0	-	0	0	0	-
CCNc1nc(SC(C)C(=O)Nc2ccccc2)nc(N2CCOCC2)n1 (stereo not drawn)	0	0	0	0	56	-
Cc1ccc(-n2nnnc2-c2cnn(-c3ccc(F)cc3)c2C(F)(F)F)cc1	-	0	-	-	-	-
COc1ccccc1NC(=O)c1ccccc1SC	0	0	0	3.8	0	-
O=C(O/N=C\c1ccc(N2CCCCC2)c([N+](=O)[O-])c1)c1cccc(C(F)(F)F)c1	0	0	0	0	0	-
CCCN(CCC)C(=O)CC(c1ccc(F)cc1)c1ccco1 (stereo not drawn)	0	0	51	0	55	-
O=C(COC(=O)CCC(=O)c1cccs1)Nc1cc(S(=O)(=O)N2CCOCC2)ccc1Cl	0	0	0	0	80	-
O=C(Nc1nc2ccc(F)cc2s1)C1CCCO1 (stereo not drawn)	0	0	0	0	0	-
Cc1nc(Nc2ccc3c(c2)OCO3)c2oc3ccccc3c2n1	0	0	55	0	66	-
O=C(CSc1nnc(-c2ccc(O)cc2)n1Cc1ccco1)N1CCc2ccccc2C1	0	0	62.1	0	50.4	0
CCOC(=O)N1CCN(S(=O)(=O)c2ccc(C(=O)Nc3sc4c(c3C#N)CCC4)cc2)CC1	0	-	0	0	75	0
O=C(Nc1ccc(N2CCCC2)c(Cl)c1)c1ccco1	0	0	0	0	0	-4.05
COc1ccc(-c2[nH]ncc2/C=N\NS(=O)(=O)c2ccccc2)cc1OC	0	-	0	0	71	-
O=C(Nc1ccc2nsnc2c1)NC1CCCCC1	0	-	0	0	0	-
Cc1c(Cl)ccc2c1NC(=O)[C@]21[C@@H]2C(=O)N(Cc3ccccc3)C(=O)[C@@H]2[C@@H]2CCCN21	0	0	66	0	73	0
CC1(C(=O)NC23CC4CC(CC(C4)C2)C3)CC1(Cl)Cl (stereo not drawn)	0	0	0	0	0	-
Cc1noc(C)c1COC(=O)CN(C)S(=O)(=O)c1ccc(Cl)cc1	0	0	0	0	0	0
CC(C)NC(=O)CN1C(=O)NC(CCc2ccccc2)C1=O (stereo not drawn)	0	0	0	0	0	-
CCOc1ccc(S(=O)(=O)NCCN2CCOCC2)c2ccccc12	0	0	76	0	0	0
COc1ccccc1-c1nnc(SCC(=O)N2CCOCC2)o1	-	0	-	-	-	0
O=S(=O)(CCc1ccccc1)N1CCOCC1	0	0	70	0	0	0
COC(=O)c1cc(=O)[nH]c(SCc2cccc(C)c2)n1	-	-	-	-	-	0
Cc1ccc(C(=O)C(C(=O)/C=C/c2ccccc2)=C2SCCCS2)cc1	-	0	-	-	-	-
O=C(Nc1cnn(Cc2ccccc2)c1)c1cc2nc(-c3ccco3)cc(C(F)(F)F)n2n1	0	0	0	0	0	0
Cc1ccc(S(=O)(=O)N2CCOCC2)cc1C(=O)OCC(=O)N1c2ccccc2NC(=O)C1(C)C	0	0	0	0	0	-
SMILES	CYP2C19 act	hDAT+cocaine	CYP2C19 inh	CYP2C9 act	CYP2C9 inh	D1 allo mod
Cn1c(=O)c2c(SC3CCCC3)nc(C3CC3)nc2n(C)c1=O	0	0	0	0	0	0
CCOC(=O)c1c(C)nc2sc3c(=O)n(-c4ccc(OC)cc4)cnc3c2c1-c1ccc(OC)cc1	0	0	74	0	80	-
c1cn(CCCNC2=NCCCCC2)cn1	0	0	0	0	0	0
O=C(NCc1cccnc1)C1CCCCN1S(=O)(=O)c1ccc(F)cc1 (stereo not drawn)	0	0	80.1	0	0	-
O=C(CSc1nnc(-c2cnccn2)n1Cc1ccco1)Nc1ccc(Br)cc1	0	0	0	0	59.0	0
Cc1ccc(C(=O)NCCn2cc(SCC(=O)N3CCOCC3)c3ccccc32)cc1	0	0	0	0	0	-
Cc1ccc(C(=O)Nc2sc3c(c2C(=O)O)CCCCC3)o1	0	0	0	0	0	-3
